Assay in all cases: NCI-60 one-dose screen, 48 h (100 = growth as untreated, 0 = no growth, -100 = all killed)
What all share (settings): 10 µM unless noted

The test system of assay [1] is NCI-H23 lung.
The test system of assay [2] is NCI-H226 lung.
The subject of assay [3] is NCI-H322M lung.
Assay [4] deals with HOP-62 NSCLC.
Assay [5] concerns NCI-H460 lung.
The subject of assay [6] is HOP-92 NSCLC.
Assay [7] concerns NCI-H522 lung.
In assay [8] the test system is A549/ATCC NSCLC.
For assay [9], the system named is 786-0 renal.
In assay [10] the test system is COLO 205 colon.
The subject of assay [11] is DU-145 prostate.
In assay [12] the test system is MALME-3M melanoma.
Assay [13] relates to MDA-MB-231 breast.
The test system of assay [14] is SF-268 CNS.
The subject of assay [15] is SF-295 CNS.
For assay [16], the system named is SF-539 CNS.
For assay [17], the system named is M14 melanoma.
Assay [18] concerns K-562 leukemia.
Assay [19] relates to RXF 393 renal.
In assay [20] the test system is UACC-257 melanoma.

This is part of a sample that, as a whole, favours compounds with a hit. Of some 83,000 tested, about 20% had one in any assay.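 Testing used 96-well plates and a 48-hour single-concentration exposure. Example: -40 means 40% of the starting cells died.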 Unmarked numbers belong to inactive results. Calls of active or inactive are those of the source. How the source made its calls: active means growth percent below 10; inactive means the rest.

For `CC(=O)OCCC/C(=C\c1ccc2ccccc2c1)[N+](=O)[O-]`, the growth is -42.3% (active) in assay [1]; -23% (active) in assay [2]; 83.2% in [3]; -27.5% (active) in assay [4]; 64.3% in [5]; -90.5% (active) in assay [6]. Moreover, the growth in [7] was -80.3% (active); in assay [8] it was -72.3% (active); in assay [9], -93.4% (active); in [10], -77.9% (active); in assay [11] it was -93.6% (active); in assay [12], -53.5% (active). Further, the growth in [13] is -58.8% (active); in assay [14] it was -74.2% (active); in [15], 18%; in assay [16], -99% (active); in assay [17], -70.9% (active).

Take `NC1=Nc2cc(OCCCN3Cc4ccccc4C3)c(OCC3CC3)cc2C12CCCC2`: the growth in assay [1] was 77.2%; in assay [2], 80.7%; in [3], 91.6%; in assay [4] it was 77%; in assay [5] it was 69.8%; in assay [6] it was 40.7%. The growth in [7] was 39.7%; in assay [9], 55.6%; in assay [10], -62.5% (active); in [11] it was 78.6%; in assay [18], -8.16% (active); in assay [12], -58.3% (active). Further, the growth in [13] is 36.2%; in [19] it was 60.6%; in assay [14] it was 74.1%; in assay [15] it was 64.6%; in assay [16], 49.2%; in assay [20] it was -47.2% (active). The growth in assay [17] was -70.2% (active).

As for `Cc1csc(-c2nnc(Nc3ccc(Oc4ncccc4-c4ccnc(N)n4)cc3)c3ccccc23)c1`, the growth is 54.6% in assay [1]; 72.5% in assay [2]; 30.5% in assay [3]; 14.6% in assay [4]; 25.3% in assay [5]; 85.5% in assay [6]. The growth in assay [7] is 30.8%; in assay [9] it was 67.9%; in [10], -4.72% (active); in [11] it was 55.8%; in assay [18], 40%; in assay [12] it was 18.6%. Moreover, the growth is 37.7% in assay [13]; 8.98% (active) in [19]; 58.3% in assay [14]; 60.2% in assay [15]; 41.1% in assay [16]; 20.8% in [20]. For the same compound, the growth in assay [17] is 15.4%.

As to `Cc1cc(Nc2nc(N[C@@H](C)c3ncc(F)cn3)ncc2Cl)n[nH]1`, the growth is 69.9% in [1]; 46.8% in assay [2]; 52.8% in assay [3]; 60.3% in [4]; 81.6% in assay [5]; 108% in [6]. Further, the growth in assay [7] is 68.3%; in [9] it was 73.8%; in [10], 44.1%; in assay [11], 99.5%; in assay [18], 77.6%; in assay [12], 56.4%. Also, the growth is 83.8% in [13]; 24.4% in [19]; 72% in assay [14]; 94.4% in assay [15]; 80.8% in assay [16]; 71.1% in assay [20]. Also, in [17], the growth is 58.7%.

For the compound `COC(=O)CCCNc1c(-c2c(O)c(O)cc3c(O)c(-c4c(C)cc5c(-c6nc7ccccn7c6NCCCC(=O)OC)c(O)c(O)cc5c4O)c(C)cc23)nc2ccccn12`, the growth in assay [1] is 6.48% (active); in assay [2] it was 64.8%; in [3], 93.2%; in assay [4] it was 37.1%; in [5], 6.59% (active); in assay [6], 55.3%. In addition, the growth was 1.98% (active) in assay [7]; 67.6% in [9]; 87% in [10]; 29.6% in [11]; 11% in assay [18]; 39.9% in assay [12]. Further, the growth in [13] is 56.1%; in assay [19], 32.9%; in [14] it was 25.3%; in assay [15] it was 26.4%; in assay [16], 2.01% (active); in assay [17] it was 60.3%.

On to `C#Cc1cccc(Nc2ncnc3cc(OC)c(OCCCCCCC(=O)NO)cc23)c1`, for which the growth in [1] was -31.4% (active); in assay [2], -10.9% (active); in [3], -8.88% (active); in assay [4] it was -37.5% (active); in assay [5], 1.24% (active); in [6], -26.4% (active). Further, the growth is -58.2% (active) in assay [7]; -15.4% (active) in assay [9]; -65% (active) in assay [10]; 0.81% (active) in assay [11]; 5.48% (active) in [18]; 2.19% (active) in assay [12]. Also, the growth is -16.8% (active) in [13]; -49.5% (active) in assay [19]; -3.98% (active) in assay [14]; -53.6% (active) in [15]; -1.18% (active) in [16]; -47.3% (active) in [20]. Besides, the growth in assay [17] is 2.66% (active).

Take `CCN(CC)CCOc1ccc(/C(=C(\C)c2ccc(Cl)cc2)c2ccc(Cl)cc2)cc1`: the growth in assay [1] is 60.7%; in [2], 102%; in [3], 87.3%; in [4] it was 95.2%; in assay [5], 36.4%; in assay [6] it was 80.5%. Moreover, the growth in [7] is 81.7%; in [9], 60.2%; in assay [10], 8.85% (active); in [11], 97.2%; in [18], 7.09% (active); in [12], 87.2%. The growth in [13] is 84.3%; in assay [19], 51.2%; in [14], 80.7%; in [15], 65.2%; in assay [16], 67%; in assay [20] it was 96.1%. Moreover, the growth in assay [17] is 71%.

On to `O=C(Nc1ccc(C(=O)Nc2ccc(C3=NCCCN3)cc2)cc1)Nc1ccc(C2=NCCCN2)cc1`, for which the growth in [1] was 63%; in assay [2], 67.9%; in assay [3] it was 84.8%; in [4], 87.1%; in [5], 75%; in assay [6], 80.5%. For the same compound, the growth is 71.6% in [7]; 75.9% in [8]; 96.7% in assay [9]; 105% in assay [10]; 96.1% in assay [11]; 69.5% in assay [12]. For the same compound, the growth was 92.4% in assay [13]; 110% in assay [14]; 85.3% in [15]; 87.2% in [16]; 87% in [17].
